Screening data: PubChem BioAssay, National Center for Advancing Translational Sciences (NCATS)
A selection: hits, their analogues and other compounds. The true share with any hit is near 15%.
SARS PLP yeast = SARS-CoV PLP inhibition in yeast. S. cerevisiae expressing SARS-CoV PLpro, growth rescue. Potency, µM (top dose mostly 32.9 µM), for the others: at the top dose activity, positive = growth rescue, actives largely listed as activators. hit rate 0.19% among 330,000; calls by dose curve; note: potency is the fitted concentration of half-maximal effect; 0% is about no effect; nearly all actives have a fitted effect of over 55% in size
Sm TGR inh = inhibitors of Schistosoma mansoni thioredoxin glutathione reductase; Q962Y6; Potency, µM (highest dose often 114 µM), for inactives: at the top dose activity change, negative = inhibition, actives largely listed as inhibitors; hit rate 3% among 360,000; purified TGR, DTNB reduction, TNB absorbance 405 nm; note: potency is the fitted concentration of half-maximal effect; % is set by controls: 0 for no effect and ±100 for the full control effect; nearly all actives have a fitted effect of over 60% in size
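TGR 20 nM + NADPH 100 uM (dispensed conc.), cpd preinc 15 min RT; start with NADPH (500 uM addition) then DTNB (15 mM addition). Kinetic TNB absorbance, 405 nm filter. Four-parameter Hill fit across titration.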
Pf growth 48h = inhibits P. falciparum growth in the first generation, 48 h. P. falciparum luciferase growth in erythrocytes, 48 h. Potency, µM (doses to about 28.7 µM), for inactives: at the top dose activity change, negative = inhibition, most hits filed as inhibitors. hit rate 5.9% among 310,000. AID 504832; note: potency is the fitted concentration of half-maximal effect; % is set by controls: 0 for no effect and ±100 for the full control effect
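A one-generation exposure of luciferase-tagged malaria parasites in RPMI 1640/Albumax erythrocyte culture, 37 C and 5% CO2. Inhibition is inferred from decreased luminescence after adding detection reagent.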
HCV inhibitor = blocks hepatitis C virus; AID 651820; hit rate 3.4% among 340,000; Potency, µM (top dose mostly 41.8 µM), without a hit: at the top dose activity change, negative = inhibition, usual class: inhibitors; Huh7.5.1 HCVcc-Cre infection, luciferase reporter, 44 h; note: potency is the fitted concentration of half-maximal effect; % is set by controls: 0 for no effect and ±100 for the full control effect
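Antiviral activity was scored by luciferase reporter output from cells infected with HCVcc-Cre (~0.5 moi) in presence of compound, 44 h infection period, cells seeded 1,000/well 4 h prior.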
Pf growth 96h = inhibits malaria parasite growth, 96 h | AID 504834 | hit rate 6.9% among 320,000 | P. falciparum luciferase reporter growth, 96 h | Potency, µM (doses to about 28.7 µM), for the others: at the top dose activity change, negative = inhibition, hits mostly inhibitors; note: potency is the fitted concentration of half-maximal effect; % is set by controls: 0 for no effect and ±100 for the full control effect
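96 h incubation, 37 C, 5% CO2, of luciferase-reporter P. falciparum-infected RBCs (2% hematocrit, 0.05% parasitemia final) with test compounds; endpoint luminescence.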
HCMV antiviral = inhibitors of human cytomegalovirus | HFF cells, HCMV-luciferase reporter, 72 h; stronger effect = lower value | activity change, negative = inhibition, % at 57.5 µM | hit rate 4.5% among 410,000 | AID 1259415; in the data active = activity change below about -60%; inconclusive = no clear call, values can overlap the other calls; inactive = above about -39%; note: % is set by controls: 0 for no effect and ±100 for the full control effect
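Human foreskin fibroblasts infected with luciferase-reporter HCMV at MOI 1 PFU/cell, compounds at two doses. Luciferase measured 72 h post infection; normalized to buffer-only basal and Salinomycin (10uM) controls.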
Numbers without * were called inactive; ? = inconclusive; . = no result shown. Unless noted, calls come from the whole dose curve; as a rule, active = well fitted curve in the direction sought with a large enough effect; inconclusive = small, poorly fitted or top-dose-only effect, or another doubt; inactive = no such curve, though single readings can be large; an effect the other way counts as inactive or inconclusive.

SMILES	SARS PLP yeast	Sm TGR inh	Pf growth 48h	HCV inhibitor	Pf growth 96h	HCMV antiviral
Cc1ccc(/C=N/c2sc3c(c2C#N)CCC3)s1	-5%	-31%	71%	3%	7.4µM*	48
Cc1nc2cccnc2n1-c1cccc(C(=O)N2CCN(c3cccc(Cl)c3)CC2)c1	.	9%	.	.	.	0
CNC(=O)CSc1nc2nn(-c3ccccc3)c(=O)c-2c2n1CCCCC2	5%	9%	?	5%	?	212
COc1cccc(NC2=NC3(CCCCC3)N=C(N)N2)c1	2%	0%	?	2%	?	12
Cc1cc(C)nc(NC(=NCCc2c[nH]c3ccccc23)NC(=O)Nc2cccc([N+](=O)[O-])c2)n1	-12%	-2%	3.3µM*	5%	58%	-9
CCc1ccc(CNC(=O)c2ccc3nc(C4CCCCC4)oc3c2)nc1	-10%	-22%	?	.	-6%	-17
O=C(O)CCc1ccc(-c2cccs2)n1NC(=O)c1ccccc1Br	-3%	?	19%	?	40%	-18
CC(CC(=O)Nc1nncs1)c1ccccc1 (stereo unspecified)	7%	-9%	-3%	24%	35%	19
Cc1nc2ncnn2c(N2CCCC(C(=O)Nc3ccc4c(c3)CCC4)C2)c1C (stereo unspecified)	1%	-7%	5.2µM*	10µM*	154%	-101*
CCN1C(=O)[C@H]2[C@@H](c3ccc(-c4ccc(OC)cc4)cc3)N[C@@](CC(C)C)(C(=O)OC)[C@H]2C1=O	6%	?	12µM*	2%	12µM*	1
O=C(NCCNS(=O)(=O)c1ccccc1)c1ccc([N+](=O)[O-])cc1	2%	-3%	6%	7%	?	23
Cc1cc(C)c(NC(=O)CNC(=O)COC(=O)CN2C(=O)NC3(CCCC3)C2=O)c(C)c1	4%	-4%	-2%	12%	62%	-22
Cc1ccc(OCC(=O)Nc2ccc3c(c2)nc(CCN2CCCCC2)n3C)cc1	0%	-4%	?	-2%	?	-72*
COc1ccc(C)cc1NC(=O)c1cc(S(=O)(=O)NCCC2=CCCCC2)ccc1F	.	10%	.	.	.	-17
CC(=NNC(=S)Nc1cccc(C)c1)c1ccccn1	.	.	.	10µM*	.	-98*
CCn1cc(C(=O)N(C)CC(OC)OC)c(=O)c2cc(S(=O)(=O)N3CCOCC3)ccc21	-4%	-2%	16%	15%	6.6µM*	-7
Cc1ccc(NC(=O)CSc2nnc(NC3CC3)s2)cc1S(=O)(=O)N1CCOCC1	.	.	.	.	.	4
CCc1cc(CNC(=O)C2CCC(=O)N(Cc3cccc(F)c3)C2)on1 (stereo unspecified)	3%	1%	21%	12%	12µM*	-30
O=C(NN=Cc1cc([N+](=O)[O-])ccc1O)c1cccc2ccccc12	.	.	.	?	.	0
Cc1ccc(NC(=O)CSCC(=O)Nc2nnc(C)s2)cc1	.	-1%	-1%	-1%	19%	-11
O=C(O)/C=C\C(=O)Nc1ccccc1C#Cc1ccc(Br)cc1	-29%	45µM*	24%	4.5µM*	62%	16
O=[N+]([O-])c1ccc(N2CCCC2)cc1N1CCCC1	-9%	-17%	3%	2.5µM*	81%	-25
CN(Cc1nc2ccccc2c(=O)[nH]1)C(=O)c1ccc(S(=O)(=O)N(C)C)cc1	15%	5%	.	-1%	?	-13
COCCCN=C(c1ccco1)n1c(=S)nc(-c2ccco2)n(CCCOC)c1=S	-24%	20µM*	5%	-12%	27%	85
O=C(NCCc1ccccc1)c1ccc(CSc2nc3cccnc3n2Cc2ccccc2)cc1	.	1%	.	.	.	-3
SMILES	SARS PLP yeast	Sm TGR inh	Pf growth 48h	HCV inhibitor	Pf growth 96h	HCMV antiviral
CN(CC(=O)Nc1ccc(F)cc1F)S(=O)(=O)c1ccc(C(=O)N2CCOCC2)s1	.	3%	.	.	.	1
O=C(Cn1cnc2cc([N+](=O)[O-])ccc2c1=O)NCCc1ccc(F)cc1	1%	21%	2%	1%	-10%	-8
CN1C(=O)CC(N2CCN(CCN=CC3=C(O)CC(C)(C)CC3=O)CC2)C1=O (stereo unspecified)	1%	0%	-11%	18%	12µM*	-28
O=C(Nc1ccc(Cl)cn1)c1ccccc1[N+](=O)[O-]	3%	-3%	45%	-27%	?	46
Cc1ccc(-n2ncc3c(=O)[nH]c(SC(C)C)nc32)cc1	-8%	4%	-1%	?	27%	-96*
CN(CC(=O)Nc1ccc(Cl)cc1)C(=O)Cc1c(F)cccc1Cl	-2%	9%	-17%	-26%	12µM*	68
Cc1cc(Nc2ccc(O)cc2)ccc1N	2%	2µM*	?	13%	?	.
CCN(CC)S(=O)(=O)c1cccc(-c2nnc(SCC(=O)NCCC3=CCCCC3)n2N)c1	-8%	-3%	-16%	-26%	12µM*	-24
CN(C)Cc1csc(NC(=O)Nc2ccccc2C(C)(C)C)n1	.	.	.	.	.	-76*
COc1ccc(C2=CC(=O)N(CCN)C2)cc1	.	.	.	.	.	3
Cc1cc(C=NCCCO)c(C)n1-c1cc(Cl)ccc1Cl	-3%	0%	9%	23%	3%	-16
COc1ccc(-n2c(SCC(=O)c3ccc(Cl)cc3)nc3c([nH]c4ccccc43)c2=O)cc1	.	7%	.	.	.	34
CC(C)Cn1nc(NC(=O)c2cccs2)c2cc3ccccc3nc21	0%	6%	?	8.9µM*	?	77
CC(C)(C)c1ccc(C(=O)Nc2nnc3n2CCS3)cc1	.	1%	.	.	.	-84*
COc1ccc(N2C(=O)C(Cl)=C(Nc3ccccc3O)C2=O)cc1	-31%	40µM*	50%	-9%	.	-19
Cc1ccccc1CS(=O)(=O)c1ccc(C(=O)N2CCC(C)CC2)cc1[N+](=O)[O-]	2%	89µM*	13%	14%	?	?
C=CCN1C(=O)/C(=C/c2ccc(Br)s2)C(=O)NC1=S	-6%	2.5µM*	53%	11%	37%	32
Cn1c(=O)[nH]c(Nc2ccccc2)c([N+](=O)[O-])c1=O	0%	13%	4%	-2%	?	-94*
